# Screens: PubChem, Broad Institute
# Compounds with a hit are over-represented: about 2.1% of the library has one in this group of screens.
# U2OS ROS induce – cancer cell ROS induction | ROS induction (% of piperlongumine), % at 10 µM | U2OS ROS induction, H2DCF-DA fluorescence | hit rate 2% among 46,000; in the data active = ROS induction above about 79%, passing the limit was not always enough;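 also: 0% = DMSO vehicle median and 100% = reference compound median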
# PD-1 reversal – reversal of PD-1 mediated T-cell inhibition; primary human CD4 T cells, PD-L1 beads, CellTiter-Glo 96 h; activation, % (concentration not given with the values); 29,000 tested, under 10 active; call rule not given here;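 also: 0% = median vehicle wells and 100% = positive control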
# YB-1 expression – YB-1 expression inhibition; U2OS, qRT-PCR YB-1 vs CDIP delta delta Cp, 16 h; active compounds read high; zero = DMSO, each unit about twofold; delta delta Cp (YB-1 minus CDIP) (concentration not given with the values); hit rate 0.37% among 30,000;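 active = delta delta Cp rounded down to an integer at or above 3, about 3 SD of DMSO wells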;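 also: higher means less YB-1 transcript or more CDIP transcript relative to DMSO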
# Numbers without * were called inactive; · = no result shown.
SMILES,U2OS ROS induce,PD-1 reversal,YB-1 expression
Cc1cc(C)cc(-n2c(C)cc(/C=C3\SC(=O)NC3=O)c2C)c1,58,0,-0.053
COc1ccc(S(=O)(=O)Nc2cncc(C(=O)NCc3ccc(C)cc3)c2)cc1,-8,·,·
CCOC(=O)c1c(NC(=O)c2ccc(C)c(S(=O)(=O)N3CCCC3)c2)sc(C)c1C,-3,-4,·
O=C(CSc1nnc(-c2ccc([N+](=O)[O-])cc2)n1-c1ccccc1)Nc1ccc(Cl)cc1,27,0,·
COC(=O)C[C@H]1C(C)(C)[C@H](OC(C)=O)[C@]2(O)CC3=C4CC(=O)O[C@@H](c5ccoc5)[C@]4(C)CCC3[C@@]1(C)C2=O (stereo partly drawn),3,-1,8*
COc1ccc(S(=O)(=O)N(C)C[C@H]2Oc3ccc(NC(=O)Nc4ccc(F)cc4)cc3C(=O)N([C@@H](C)CO)C[C@H]2C)cc1,8,1,0.12
O=C(c1ccccc1)N1Cc2ccccc2C[C@@]2(N=C(c3ccc(OCCCO)cc3)O[C@H]2c2ccccc2)C1=O,67,·,-0.1
O=C(COc1ccc(Br)cc1)NCC1CCCO1 (stereo not drawn),6,0,9.5*
Cn1c2ccccc2c2cnn(CC(=O)NCc3ccc4c(c3)OCO4)c(=O)c21,-1,·,·
C[C@H](CO)N1C[C@H](C)[C@H](CN(C)C(=O)Nc2ccc(C(F)(F)F)cc2)Oc2ccc(NC(=O)Nc3ccc4c(c3)OCO4)cc2C1=O,103*,-2,0.36
O=C(Cc1ccccc1)Nc1ccc(Cl)c(Cl)c1,72,·,·
C=CCN1C(=O)[C@@]2(O[C@@H](CCn3cc(CCO)nn3)[C@H]([Si](C)(C)c3ccc(OC)cc3)[C@H]2C)c2ccccc21,27,·,0.099
O=C(NCCCN1CCCCC1)c1ccc2c(c1)sc1nc(-c3ccccc3)cn12,-4,·,·
Cn1cccc1/C=N/n1c(COc2ccccc2)n[nH]c1=S,29,·,·
O=C(Nc1ccccc1[N+](=O)[O-])c1cccc(S(=O)(=O)Nc2ccc(F)cc2)c1,-3,1,·
COCCOC(=O)N1C(=O)[C@@]2(c3ccccc31)[C@H](c1ccccc1OCCO)N1[C@H](c3ccccc3)[C@H](c3ccccc3)OC(=O)[C@H]1[C@@H]2C(=O)N1CCc2cc(OC)c(OC)cc2C1,214*,·,0.23
N#Cc1c(C(F)(F)F)cc(-c2cccs2)nc1SCC(=O)Nc1ccccc1C(F)(F)F,8,1,·
C[C@H]1CN([C@@H](C)CO)C(=O)c2cc(NC(=O)Cc3cn(C)c4ccccc34)ccc2O[C@@H]1CN(C)Cc1ccc(C(F)(F)F)cc1,122*,·,-0.46
CCCCc1cc(CCCC)n2nc(-c3ccccc3)cc2n1,6,·,·
Cc1ccc(S(=O)(=O)N(C)C[C@H]2Oc3ccc(NC(=O)Nc4ccc(C(F)(F)F)cc4)cc3CC(=O)N([C@@H](C)CO)C[C@H]2C)cc1,36,-4,0.4
C[C@H]1CN([C@@H](C)CO)C(=O)c2cccc(NC(=O)Nc3ccc4c(c3)OCO4)c2O[C@@H]1CN(C)Cc1ccc(C(=O)Nc2ccccc2N)cc1,123*,-4,-0.54
COC(=O)CN1C(c2ccccc2)=Nc2ccc(C)cc2C1c1ccccc1 (stereo not drawn),-13,·,·
NC(=O)Cc1ccc(O)c(Cl)c1,-3,3,-0.13
C[C@H]1CN([C@@H](C)CO)C(=O)c2cccc(NC(=O)Nc3ccc(F)cc3)c2O[C@@H]1CN(C)Cc1ccc2c(c1)OCO2,16,-2,-0.11
COc1ccc(CN(C)C[C@@H]2Oc3ccc(NC(=O)Nc4ccc(OC)cc4)cc3CC(=O)N([C@H](C)CO)C[C@@H]2C)cc1,-15,·,0.22
SMILES,U2OS ROS induce,PD-1 reversal,YB-1 expression
C[C@@H]1CN([C@H](C)CO)C(=O)c2cc(NC(=O)Nc3ccc4c(c3)OCO4)ccc2O[C@H]1CN(C)Cc1ccc(C(F)(F)F)cc1,119*,-1,-0.32
Cn1cnnc1S/C=C/C(=O)c1ccc(Cl)cc1,32,-4,0.78
O=C(c1ccccc1C(=O)N1CCCCC1)N1CCCCC1,1,0,-0.2
C[C@@H]1CN([C@@H](C)CO)C(=O)c2cccc(NS(=O)(=O)c3cccs3)c2O[C@@H]1CN(C)Cc1ccc(-c2ccccc2)cc1,37,·,-0.35
N#CCSc1ccc2nnc(-c3ccncc3)n2n1,-4,·,·
C[C@H]1CN([C@@H](C)CO)C(=O)c2cccc(NC(=O)CCCCCC(=O)Nc3ccccc3N)c2O[C@@H]1CN(C)CC1CC1,124*,-1,0.17
C=CC1(C)C[C@H](OC(=O)C(C)CO)[C@H]2C(=C)C(=O)O[C@@H]2C1C(=C)CO (stereo partly drawn),134*,-8,-0.11
COc1ccc(C(=S)N2CCCCC2)cc1OC,-7,·,·
O=C(CC1Nc2cccc3cccc(c23)NC1=O)Nc1ccc([N+](=O)[O-])cc1 (stereo not drawn),-4,-10,·
CCc1cccc(C)c1NC(=O)C1COc2ccccc2O1 (stereo not drawn),-19,·,·
COC(=O)c1cccc(C(=O)Nc2ccc(F)cc2)n1,6,1,0.44
C=CC[C@@]12N=C(c3ccc(OCCCO)cc3)O[C@@H]1c1ccccc1CN(CCS(=O)(=O)c1ccccc1)C2=O,60,·,-0.31
C[C@@H]1CN([C@@H](C)CO)C(=O)c2cccc(NS(=O)(=O)c3cn(C)cn3)c2O[C@@H]1CN(C)Cc1ccc2c(c1)OCO2,-8,2,0.2
Cc1cccn2c(=O)c3cc(C(=O)N4CCN(C)CC4)c(=N)n(Cc4cccnc4)c3nc12,15,·,·
CCCOc1cc(C(N)=O)ccc1OC,-4,·,·
CCc1ccc(/C=C2/C(=O)N(C3CCCCC3)C(=S)N2C)cc1,19,·,·
C[C@H]1CN([C@@H](C)CO)C(=O)c2cccc(NS(=O)(=O)c3ccc(F)cc3)c2O[C@@H]1CN(C)Cc1ccc(Oc2ccccc2)cc1,104*,-3,0.1
Cc1cc(C(=O)Nc2cccc3c2O[C@@H](CN(C)Cc2ccc(-c4ccccc4)cc2)[C@H](C)CN([C@H](C)CO)C3=O)n(C)n1,78*,·,0.16
CC(C)(C)C(=O)OC[C@H]1O[C@@H](n2cnc3c(N)ncnc32)C[C@@H]1OC(=O)C(C)(C)C,-2,0,8.3*
Cc1noc(C)c1NC(=O)Nc1ccc2c(c1)C(=O)N([C@@H](C)CO)C[C@@H](C)[C@@H](CN(C)C(=O)Nc1c(C)noc1C)O2,2,0,-0.45
Cc1ccc2nc(-c3cccc(NC(=O)COc4ccccc4C)c3)oc2c1,5,1,·
CC(C)(C)c1ccc(OCc2nnc(Sc3ccc([N+](=O)[O-])cn3)n2-c2ccccc2)cc1,35,-10,·
Cc1noc(C)c1NC(=O)N(C)C[C@H]1Oc2ccc(NC(=O)Cn3cnnn3)cc2C(=O)N([C@@H](C)CO)C[C@@H]1C,-5,1,3.9*
COCCOC(=O)N1C(=O)[C@@]2(c3ccccc31)[C@H](C(=O)N1CCc3cc(OC)c(OC)cc3C1)[C@H]1C(=O)O[C@H](c3ccccc3)[C@H](c3ccccc3)N1[C@@H]2c1ccc(O)cc1,185*,·,-0.089
O=C(/C=C/c1ccccc1)Nc1ccc(N2CCN(c3ccc(C(F)(F)F)cn3)CC2)nc1,-2,·,·
SMILES,U2OS ROS induce,PD-1 reversal,YB-1 expression
C[C@@H]1CN([C@@H](C)CO)C(=O)c2cc(NC(=O)C3CCCCC3)ccc2O[C@@H]1CN(C)Cc1ccc(Oc2ccccc2)cc1,10,0,-0.68
Cc1noc(C)c1NC(=O)N(C)C[C@@H]1Oc2ccc(NC(=O)Cn3cnnn3)cc2C(=O)N([C@H](C)CO)C[C@@H]1C,-9,2,0.19
COc1cccc(S(=O)(=O)N(C)C[C@@H]2Oc3ncc(C#Cc4ccc(OC)c(OC)c4)cc3C(=O)N([C@H](C)CO)C[C@@H]2C)c1,47,·,-0.29
C=C(C)C(=O)O[C@H]1CC(=C)C2C[C@H](O)[C@](O)(CO)C2[C@H]2OC(=O)C(=C)[C@H]12 (stereo partly drawn),186*,-13,0.43
C[C@@H]1CN([C@H](C)CO)C(=O)c2cccc(NC(=O)Nc3ccc(F)cc3)c2O[C@H]1CN(C)Cc1ccc2c(c1)OCO2,87*,-5,-0.53
C[C@@H]1CN([C@@H](C)CO)C(=O)CCCn2nncc2CO[C@@H]1CN(C)Cc1ccc(-c2ccccc2)cc1,91*,·,-0.14
O=[N+]([O-])c1cccc(-c2nn(-c3ccccc3)cc2CNCc2ccccc2)c1,42,-9,·
C[C@@H]1CN([C@@H](C)CO)C(=O)c2cc(NC(=O)Cc3cn(C)c4ccccc34)ccc2O[C@@H]1CN(C)Cc1ccccc1,13,-4,-0.45
CCOc1ccccc1C(=O)N(CC#N)CC#N,-16,·,·
